Among all 68,000 compounds or so, about 2,700 (4%) showed an effect of 50% or more. The list comes from a sample in which strong results are over-represented; it also holds similar structures and randomly drawn compounds.

The test system of the experiment is Plasmodium berghei. Briefly: Screen against P. berghei liver stage (PbLuc), transformed with Luciferase, at 2uM. The note with it: tested at 2 uM. Type of experiment: functional, HepG2.
As to `Cn1nccc1-c1cccc(CC2CCN(S(C)(=O)=O)C2)n1` (stereo unspecified), the INHIBITION is given as -30.88%.
For `CCOCC(O)CN1CCN(C(=O)c2ccccc2Cl)CC1` (stereo unspecified) the value was -45.23%.
As for `CO[C@H]1CO[C@@]2(CCCN(S(=O)(=O)c3ccccc3)C2)C1`, the figure is -1.81%; as for `C1CCC(CN2Cc3nnn(CC4CC4)c3C(COCC3CC3)C2)C1` (stereo unspecified), -6.19%.
As for `CCc1nn(C)c(Cl)c1CN1CCN(c2ccc(C(N)=O)cn2)CC1`, the INHIBITION turned out to be 33.16%.
As for `Cc1nc(C)n(CC(=O)N2CCc3ncc(Cl)cc3C2)n1`, the figure is 44.9%; as for `Cc1ccc(C)c(NC(=O)c2coc(C)n2)c1`, 48.68%; as for `CCc1nccn1-c1cccc(C2CCN(C(=O)COC)CC2)n1`, 47.4%.
As for `Cc1cnn(CC2CN(c3nnc(C)c(C)c3C#N)CCO2)c1` (stereo unspecified), the figure is 54.2%.
Regarding `Cc1cc(C)c2cc(C(=O)N3CCNC(=O)C3)[nH]c2c1`, the INHIBITION was 19.48%.
As to `CCCc1nc(CN2CCOC(Cn3cncn3)C2)no1` (stereo unspecified), the INHIBITION is on record as 37.52%.
As for `CN(C)C(=O)CN1C[C@H]2CC[C@@H](C1)N(Cc1cccc(Cl)c1Cl)C2`, the figure is -14.32%.
As for `CC(C(=O)N1CCn2cncc2C1)N1CCCC1` (stereo unspecified), the figure is 17.2%; as for `CCCN1C[C@@H]2CC[C@H]1CN(Cc1ccc(Cn3cccn3)cc1)C2`, 75.43%; as for `COc1ccccc1C1=NOC(CC2(C(=O)O)CCOCC2)C1` (stereo unspecified), 8.89%.
For `CC1(C)CN(C(=O)c2occc2COc2cccc(C#N)c2)CCO1` the value was -0.41%; for `COc1cc(CNC(=O)Nc2nnc(C(F)(F)F)s2)ccc1O`, 45.4%; for `Cc1cnn(CC(C)NCc2ccc(OCc3cccnc3)cc2)c1` (stereo unspecified), 16.18%.
For `Cc1csc([C@@H]2C[C@H]3CN(c4ncc(F)cn4)C[C@H]3O2)n1`, the INHIBITION is listed as 19.01%.
For `Cc1noc(Cl)c1CCC(=O)N1CCN(Cc2ccncc2)CC1` the value was 62.13%; for `CCn1c(=O)nc(N)c2c(-c3ccc(OC)cc3)csc21`, -37.19%.
For `O=C(Cc1ccon1)NC1CCCN(c2ccccc2F)C1=O` (stereo unspecified) the value was 28.73%; for `C1CC(N2Cc3nnn(CC4CC4)c3C(COCC3CC3)C2)C1` (stereo unspecified), 10.71%; for `Cc1nc(CCNC(=O)NCc2ccc(N(C)C)nc2)cs1`, -16.42%.
Regarding `CCc1nnc2n1CCN(C(=O)c1cc(C)n(-c3ccccc3)c1C)C2`, the INHIBITION was determined as -68.26%.
Consider `Cc1nn(C)c(C)c1NC(=O)Nc1cccnc1N1CCCC1`, for which the INHIBITION is given as 15.28%.
For `c1ccc(-c2nc(CN3CCOC(Cn4cncn4)C3)cs2)cc1` (stereo unspecified) the value was 31.57%.
As for `Clc1ccccc1CCn1ccnc1-c1cn(C2CCNCC2)nn1`, the figure is -30.83%.
For `CC(C)C(=O)NC1CC2(CCN(CC(=O)N(C)C)CC2)c2ccccc21` (stereo unspecified) the value was -0.91%; for `COc1cccc(-c2cc(C3CCCNC3)ccn2)c1` (stereo unspecified), 17.29%; for `CN(Cc1nc2ccccc2c(=O)[nH]1)C1CC(=O)N(C2CC2)C1=O` (stereo unspecified), -68.81%.
For the compound `CCc1nccn1-c1cncc(C2CCN(C(=O)COC)CC2)n1`, the INHIBITION is on record as 41.98%.
As for `CCC(=O)N(CC)CCc1nccs1`, the figure is 36.57%; as for `O=C(NC1CCN(c2ccccc2OC(F)F)C1)c1c[nH]nn1` (stereo unspecified), 31.3%.
As for `NCC1[C@H]2CN(CCc3ccccc3)C[C@@H]12` (stereo partly specified), the figure is -7.41%; as for `CC1c2ccc(F)cc2CCN1C(=O)c1[nH]c(=O)[nH]c(=O)c1N` (stereo unspecified), -36.67%; as for `O=C(NCc1ccccn1)NCC(c1ccco1)N1CCCCC1` (stereo unspecified), -18.65%.
For `CCc1cc(C)c(C(=O)N2CCCC2CC(=O)c2cnn(C)c2)o1` (stereo unspecified) the value was 9.3%.
With `CCOCC(=O)N1CCC[C@]2(C[C@@H](OCc3ccncc3)CO2)C1`, the INHIBITION is given as 55.15%.
For `CN(C)CCNC(=O)CC1CCN(c2cccnn2)CC1` the value was -36.94%.
Take `Cc1nccc(CNC(=O)N2CCN(Cc3ccccc3)C[C@H]2C)n1`: the INHIBITION is 58.93%.
As for `O=C(NCCCO)c1cc(-c2cc[nH]n2)n2ccccc12`, the figure is -50.4%; as for `N[C@@H]1CCC[C@@H](Oc2ccc(F)cc2Oc2ccccc2)[C@@H]1O`, 61.99%.
For `CCOCC(O)CN1CCN(C(=O)Cc2ccc3c(c2)CCC3)CC1` (stereo unspecified) the value was 24.88%; for `Cc1ccc(CN2CCCn3nnc(COCCN(C)C)c3C2)s1`, 23.14%; for `CSCC[C@@H](CO)n1ccnc1-c1nccn1C`, 17.37%.
For `Cc1noc(C)c1CN1CCN(c2ccnc(-c3ccccc3)n2)CC1` the value was -5.53%; for `O=C(CCc1cccc(Cl)c1Cl)N1CCOCC1c1ncon1` (stereo unspecified), 58.52%; for `O=C1CC[C@H]2CN(Cc3cccnc3)CC[C@H]2N1CCc1c[nH]cn1`, 50.94%.
As to `O=c1ccc2c(n1CCN1CCCC1)CCN(Cc1ccoc1)CC2`, the INHIBITION is reported as -1.79%.
For `Cc1noc(CCCC(=O)N2CCCCC2CNS(C)(=O)=O)n1` (stereo unspecified) the value was 30.58%.
For `COc1ccc(CN2CCc3nc(C4CCCCN4C)ncc3C2)cc1` (stereo unspecified) the value was -8.87%; for `CCn1c(C)cc(C(=O)N2CCC(Nc3cccnn3)CC2)c1C`, 56.58%.
For `CC(=O)NCCNC(=O)NCCCc1cccc(F)c1` the value was 31.55%.
`Cc1cccc(CN2C[C@@H]3OCCN(c4ccnc(N(C)C)n4)[C@@H]3C2)c1`: the INHIBITION is recorded as 53.55%.
`Cn1cc(CN(C(=O)c2ccc3ncsc3c2)C2CC2)cn1`: the INHIBITION is listed as 57.34%.
As for `CCc1ncnc2c1CCN(Cc1nccs1)CC2`, the figure is -6.83%; as for `CC(C)c1cc(C(=O)N2CCC3(CCc4ccccc4C(=O)N3)C2)on1` (stereo unspecified), 9.9%.
For `CN(Cc1nc2ccccc2o1)C1CCCN(c2cccnn2)C1` (stereo unspecified) the value was -16.72%; for `NC(=O)CN1CCCCC1c1nc(N)ncc1-c1cccc(F)c1` (stereo unspecified), 18.64%; for `COCc1cncc2c1CCN(Cc1ccccn1)C2`, 0.3%.
As for `CC(C)=CCC1(C(=O)O)CCCN(CCC(=O)NC2CC2)C1` (stereo unspecified), the INHIBITION is 9.43%.
As for `CCC(NC(=O)c1cnc(N(C)C)nc1C)c1ccc(S(C)(=O)=O)cc1` (stereo unspecified), the figure is 70.81%.
In the case of `CC(OCC1CC1)C(=O)Nc1cccc(C(=O)Nc2ccncc2)c1` (stereo unspecified), the INHIBITION is listed as 10.72%.
As for `COc1cc(N2CCC3(CC2)CC(N2CCOCC2)C3)ncn1`, the figure is 52.36%; as for `CC(C)NC(=O)[C@H]1C[C@@H]2[C@@H](C1)OCCN2Cc1cccs1`, 29.43%.
